# This is a sample that favours compounds with a hit; in the whole collection about 4.8% have one here.
# ALR inh: blocks human ALR sulfhydryl oxidase activity; purified ALR, DTT oxidation, H2O2 HRP-luminol luminescence; inhibition, % (test concentration not listed); 290,000 tested, 3.8% active; AID 485317;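 active means mean replicate inhibition above about 79%, with every replicate also reaching it, limit read from the data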
# Target sequence (P55789 whole entry, looked up): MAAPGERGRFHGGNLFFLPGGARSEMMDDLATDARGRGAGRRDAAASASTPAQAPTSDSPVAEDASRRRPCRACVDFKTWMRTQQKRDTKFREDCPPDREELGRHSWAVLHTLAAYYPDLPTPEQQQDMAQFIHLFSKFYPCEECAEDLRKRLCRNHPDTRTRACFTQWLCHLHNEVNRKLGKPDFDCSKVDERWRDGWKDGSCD
# SUMO Mot1 rescue: blocks SUMOylation pathway, rescuing yeast Mot1-301 growth | growth rescue, % at 18.8 µM | 320,000 tested, 1% active | AID 2716 | S. cerevisiae Mot1-301 growth rescue, ATP luminescence, 38.5C; percent above DMSO median, 100 means doubled;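 active means every valid replicate shows activation above 250% relative to neutral control wells; inactive means the rest, any valid replicate at or below 250%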
# HIF act: HIF pathway transcriptional activation | U2OS HRE-luciferase reporter, luminescence; normalized: DMSO 0%, desferrioxamine 100% | AID 1910 | activation, % at 7.5 µM (by protocol) | 300,000 tested, 0.32% active;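 active means mean activation of at least 10% of the iron chelator positive control signal, with at least half of replicates also reaching 10%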
# AI-2 QS modul: Vibrio harveyi AI-2 quorum sensing modulation | Vibrio harveyi JMH597 AI-2 luminescence/OD600 ratio, 9 h; active compounds read low; strain lacks LuxN and CqsS sensors; 0 = neutral-control median | activity change, % at 7.5 µM | 300,000 tested, 0.4% active; in the data active means activity change below about -75%, passing the limit was not always enough;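 further: luminescence divided by OD600 gain over 9 h not by final OD600 alone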
# Hits are given with their value; - = inactive; . = no result shown.
SMILES,ALR inh,SUMO Mot1 rescue,HIF act,AI-2 QS modul
Cc1sc(NC(=O)CN(C(=O)c2ccccc2F)C2CCCC2)c(C(N)=O)c1C,-,-,-,-
Cc1nc2c3ccccc3nc(NNC(=O)CCC(=O)N3CCN(c4ccc(F)cc4)CC3)n2n1,89.7,-,-,-
CCNC(=O)COC(=O)CCC(=O)c1cccs1,-,-,-,-
O=C(O)c1ccc(NCc2ccncc2)cc1,-,-,-,-
COc1cccc(C2NC(c3cccc(OC)c3O)C(C)C(=O)C2C)c1O (stereo unspecified),87.5,-,-,-
CCN1CCc2nc(SCC(=O)Nc3ccc(OC)cc3)c(C#N)cc2C1,99,-,-,-
Oc1cccc(Nc2nc(N3CCOCC3)nc(N3CCOCC3)n2)c1,83.7,-,-,-
CN(/C(=N/S(=O)(=O)c1cccs1)c1ccccc1)c1ccccc1,-,-,-,-
CCOC(=O)/C(C#N)=C/c1ccc(OC)c(OC)c1,-,-,-,-
COc1ccc(NCc2ccc3c(c2)OCO3)cc1Cl,96.7,-,-,-
Cc1cc(=O)n(C)c(=O)n1CCCCCN1CCCC1,100,-,-,-
Oc1ccc2ccccc2c1CNc1cnc2ccccc2c1,-,-,-,-
Cc1cccc(C(=O)NC(=S)NNC(=O)Cc2ccccc2)c1,.,-,-,-91
CN(C)S(=O)(=O)c1cc(NC(=O)CN2CCN(c3ccccc3O)CC2)ccc1Cl,98,-,.,-
Cc1nc2ccccn2c1-c1ccnc(=S)[nH]1,100,-,-,-
COc1cc(N=C2C(=O)N3c4c(cccc42)C(C)=CC3(C)C)cc(OC)c1,-,-,-,-
NS(=O)(=O)c1ccc(NC(=O)/C(=C/c2ccncc2)NC(=O)c2ccccc2)cc1,-,-,-,-
O=C(N/N=C/c1cccs1)c1cccnc1,-,-,-,-
COc1ccc(NC(=O)c2cccnc2N2CCCCC2)cc1,-,.,-,-
Cc1nn(C)cc1S(=O)(=O)Nc1cccc(Cl)c1,-,-,-,-
Cc1ccc(S(=O)(=O)N(CC(=O)Nc2ccc(Cl)cc2)C(=O)N2CCN(C)CC2)cc1,.,.,-,-
Cc1ccc2c(c1)N(CC(=O)N1CCCC1)C(=O)c1cccnc1O2,-,-,-,-
CCOC(=O)C1=C(N)OC2=C(C(=O)CCC2)C1c1ccccc1OCC (stereo unspecified),78,-,-,-
O=C(c1ccccc1)N1CCN(c2ccc(NCc3ccc4c(c3)OCO4)cc2)CC1,89,-,-,-
O=C1NN(c2ccccc2)C(=O)/C1=C/c1ccc(-c2ccc(C(=O)O)cc2)o1,99,-,-,-
SMILES,ALR inh,SUMO Mot1 rescue,HIF act,AI-2 QS modul
Cc1cc(=O)[nH]c(SCc2cccc3ccccc23)n1,98,-,-,-
CSc1ncccc1C(=O)OCC(=O)NCc1ccc2c(c1)OCO2,-,293.6,-,-
CCOC(=O)C(=NC(C)CC)NNc1cccc(C(F)(F)F)c1 (stereo unspecified),.,-,-,-
COc1cc(/C=N/NC(=O)CCn2nnc3ccccc32)ccc1O,99,-,-,-
CN(C)CCCNS(=O)(=O)c1ccc(N2CCC(c3ccc(Cl)cc3)=N2)cc1,91,-,-,-
CN1C=CC=C/C1=C1\SC(=S)N(CC(=O)O)C1=O,-,-,-,-
Cc1ccc(C(=O)O)cc1NC(=S)NC(=O)c1ccc(-c2ccccc2)cc1,98,-,-,-
N/C(=N\OC(=O)c1ccco1)c1ccc(Cl)cc1,99,-,-,-
O=C(Nc1ccc(Cl)cc1)NN1CC(=O)N(c2cccc(C(F)(F)F)c2)CC1=O,-,-,29,-
CN1CCN(c2ccc(C(F)(F)F)cc2NC(=O)Nc2ccccc2)CC1,.,-,-,-
CC(=O)Nc1cccc(N=NN2CCCCC2)c1,88,-,.,-
COc1ccc(NC(C)=O)cc1CP(=O)(c1ccccc1)c1ccccc1,-,-,-,-
O=C(Nc1ccc(O)cc1)N1CCOCC1,99,-,-,-
Cc1ccc(NS(=O)(=O)c2ccc(OCC(N)=O)cc2)cc1,.,-,-,-
COc1ccc(C(=O)NCC(c2cccnc2)N2CCN(c3ccc(F)cc3)CC2)cc1OC (stereo unspecified),86,-,.,.
c1ccc(N2CCN(c3nc4ccccc4n4cnnc34)CC2)cc1,97,-,-,-
COc1ccc(OC)c(S(=O)(=O)N2CCCC(C(=O)NCCN3CCOCC3)C2)c1 (stereo unspecified),-,-,-,-
COc1ccccc1-n1cc(-c2ccccc2)[nH]c1=S,-,-,-,-

# High-throughput results as filed in PubChem BioAssay.
